Inconclusive results are not listed. Calls of active or inactive are those of the source. Unless noted, calls follow the shape of the full dose curve.
Legend:
[1] = qHTS assay to identify small molecule agonists of the sonic hedgehog signaling (Shh) pathway (AID 1259368);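 also: NIH/3T3-derived 3T3Gli1-Luc cells carrying a stable Gli1-driven firefly luciferase reporter; series mostly up to about 92 µM; nearly all actives have a fitted effect of over 15% in size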
Method in brief: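 Stable NIH/3T3 Gli1-Luc reporter clone; 24 hr cpd exposure after a 4 hr settling period; luminescence endpoint.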

[2] = qHTS assay to identify small molecule agonists of the androgen receptor (AR) signaling pathway in the presence of an antagonist - cell viability counter screen (AID 1259379; active = well fitted curve in the direction sought with a large enough effect in the repeat runs; an effect the other way counts as inactive or inconclusive; also: nearly all actives have a fitted effect of over 25% in size; also: potency is read from the fitted curve at half-maximal effect)
Method in brief: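 Counter screen for cell viability run in parallel with the AR agonist-mode luciferase assay. MDA-kb2 cells were co-treated with nilutamide (3.0uM final) and compounds, then incubated 16 hr at 37C, and CellTiter-Fluor fluorescence was measured.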

[3] = qHTS assay to identify small molecule agonists of the estrogen receptor beta (ER-beta) signaling pathway - cell viability counter screen (AID 1259380; active = well fitted curve in the direction sought with a large enough effect in the repeat runs; an effect the other way counts as inactive or inconclusive; also: nearly all actives have a fitted effect of over 30% in size; also: potency is read from the fitted curve at half-maximal effect)
Method in brief: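 In this qHTS counter screen, HEK293T cells carrying an ER-beta/UAS beta-lactamase reporter, grown in 2% charcoal-stripped FBS, received compound for 16 hr; ATP-based CellTiter-Glo luminescence was then read after 30 min at room temperature.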

[4] = biological target: Androgen receptor (Homo sapiens) (UniProt P10275); assay: qHTS assay to identify small molecule agonists of the androgen receptor (AR) signaling pathway in the presence of an antagonist (AID 1259381); also: nearly all actives have a fitted effect of over 15% in size
Method in brief: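 AR antagonist background: nilutamide 3.0uM final. Cell line: MDA-kb2, MMTV-driven luciferase, responsive to both AR and GR. Exposure 16hr, 37C, no CO2; ONE-Glo luminescence.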

[5] = qHTS assay to identify small molecule antagonists of the estrogen receptor beta (ER-beta) signaling pathway - cell viability counter screen (AID 1259382; active = well fitted curve in the direction sought with a large enough effect in the repeat runs; an effect the other way counts as inactive or inconclusive; also: nearly all actives have a fitted effect of over 55% in size; also: potency is read from the fitted curve at half-maximal effect)
Method in brief: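 HEK293T ER-beta-UAS-bla, 2% charcoal-stripped FBS; compounds + 1nM E2 16 hr 37C; CellTiter-Glo luminescence, 30 min RT.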

[6] = biological target: Estrogen receptor (Homo sapiens) (UniProt P03372); assay: qHTS assay to identify small molecule agonists of the estrogen receptor alpha (ER-alpha) signaling pathway in the presence of an antagonist (AID 1259383); also: nearly all actives have a fitted effect of over 15% in size; also: potency is read from the fitted curve at half-maximal effect; as to activation: top concentration of the series differs between compounds
Method in brief: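 ER-alpha agonism measured under antagonist challenge: 10.0nM ICI-182,780 (final) plus compound, 15 concentrations, 22hr, VM7Luc4E2 ERE-luciferase cells. Read by luminescence.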

[7] = qHTS assay to identify small molecule agonists or antagonists of the thyroid stimulating hormone receptor (TSHR) signaling pathway - wild type cell line counter screen (AID 1259384)
Method in brief: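 Wild-type HEK293 cells were plated 18 h at 37 C/5% CO2, pin-dosed with compound plus Ro20-1724 medium, held 30 min at room temperature, then given cAMP-d2 and anti-cAMP-cryptate; fluorescence was read after 1 h. Fifteen concentrations, triplicate.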

[8] = biological target: Estrogen receptor beta (Homo sapiens) (UniProt Q92731); assay: qHTS assay to identify small molecule agonists of the estrogen receptor beta (ER-beta) signaling pathway (AID 1259377; active = well fitted activation curve with a large enough effect in the signal ratio in the repeat runs, not every such curve was filed as active; the % refers to the signal ratio; also: potency is read from the fitted curve at half-maximal effect)
Method in brief: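 Measured by fluorescence intensity from a B/G FRET beta-lactamase substrate (2 h, room temperature) in ER-beta-UAS-bla HEK293T cells treated with DMSO-dissolved compounds for 16 hr at 37C and 5% CO2.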

[9] = qHTS assay to identify small molecule antagonists of the sonic hedgehog signaling (Shh) pathway (AID 1259369); also: nearly all actives have a fitted effect of over 45% in size; also: potency is read from the fitted curve at half-maximal effect
Method in brief: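 Gli1 transcriptional reporter (firefly Luc) in NIH/3T3 background, conditioned-medium activated. 24hr exposure, luminescence endpoint.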

[10] = biological target: Estrogen receptor beta (Homo sapiens) (UniProt Q92731); assay: qHTS assay to identify small molecule antagonists of the estrogen receptor beta (ER-beta) signaling pathway (AID 1259378; active = well fitted inhibition curve with a large enough effect in the signal ratio in the repeat runs, not every such curve was filed as active; the % refers to the signal ratio; also: potency is read from the fitted curve at half-maximal effect)
Method in brief: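 ER-beta-UAS-bla HEK293T (GripTite) cells in 2% charcoal-stripped FBS medium were preincubated 6 hr at 37C, dosed with compound, then stimulated with 1 nM E2 (final) for 16 hr; beta-lactamase reporter read by B/G FRET fluorescence after 2 hr substrate loading.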
% is scaled to controls: 0 for no effect and ±100 for the full control effect.

Sequence of Estrogen receptor (Homo sapiens) (P03372 whole entry, looked up): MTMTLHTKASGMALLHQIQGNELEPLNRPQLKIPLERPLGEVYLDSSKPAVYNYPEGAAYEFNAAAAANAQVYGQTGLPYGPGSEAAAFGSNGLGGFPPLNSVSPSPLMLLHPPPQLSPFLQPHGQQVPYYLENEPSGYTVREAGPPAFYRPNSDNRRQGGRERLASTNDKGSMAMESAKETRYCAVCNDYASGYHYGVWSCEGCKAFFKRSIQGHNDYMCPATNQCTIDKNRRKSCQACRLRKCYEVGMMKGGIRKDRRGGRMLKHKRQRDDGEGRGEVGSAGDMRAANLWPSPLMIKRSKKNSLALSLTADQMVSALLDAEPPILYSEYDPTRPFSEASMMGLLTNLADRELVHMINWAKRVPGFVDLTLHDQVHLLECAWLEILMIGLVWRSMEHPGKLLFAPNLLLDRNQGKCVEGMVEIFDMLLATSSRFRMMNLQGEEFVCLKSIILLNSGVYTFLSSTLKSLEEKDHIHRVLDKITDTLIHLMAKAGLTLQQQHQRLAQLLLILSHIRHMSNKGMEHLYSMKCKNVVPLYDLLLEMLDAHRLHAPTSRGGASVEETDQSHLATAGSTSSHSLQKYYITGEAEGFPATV
Sequence of Androgen receptor (Homo sapiens) (P10275 whole entry, looked up): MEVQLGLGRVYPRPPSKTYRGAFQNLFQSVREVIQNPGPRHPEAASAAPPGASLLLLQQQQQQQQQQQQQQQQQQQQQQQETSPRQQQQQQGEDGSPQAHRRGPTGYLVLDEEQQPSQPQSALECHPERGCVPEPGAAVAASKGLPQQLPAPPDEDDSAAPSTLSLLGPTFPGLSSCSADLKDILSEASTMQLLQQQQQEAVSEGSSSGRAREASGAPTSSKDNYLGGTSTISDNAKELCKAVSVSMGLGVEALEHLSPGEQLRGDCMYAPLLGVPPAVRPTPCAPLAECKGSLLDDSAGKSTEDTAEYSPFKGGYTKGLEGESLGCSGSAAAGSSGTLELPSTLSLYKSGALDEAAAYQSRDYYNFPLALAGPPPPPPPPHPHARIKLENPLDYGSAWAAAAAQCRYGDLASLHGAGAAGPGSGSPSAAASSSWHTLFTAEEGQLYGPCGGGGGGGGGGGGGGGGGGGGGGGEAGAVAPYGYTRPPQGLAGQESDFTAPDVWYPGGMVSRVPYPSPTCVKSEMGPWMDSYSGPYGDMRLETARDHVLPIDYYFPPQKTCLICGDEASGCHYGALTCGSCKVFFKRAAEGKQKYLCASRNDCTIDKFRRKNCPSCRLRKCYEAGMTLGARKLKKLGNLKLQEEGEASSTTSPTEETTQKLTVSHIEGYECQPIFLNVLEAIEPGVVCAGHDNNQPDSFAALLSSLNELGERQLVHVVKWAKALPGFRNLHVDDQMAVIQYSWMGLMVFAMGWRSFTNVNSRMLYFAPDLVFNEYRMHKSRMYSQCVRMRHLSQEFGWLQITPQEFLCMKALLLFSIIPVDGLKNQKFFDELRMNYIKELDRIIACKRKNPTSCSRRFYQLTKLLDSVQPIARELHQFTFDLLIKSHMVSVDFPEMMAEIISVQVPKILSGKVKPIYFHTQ
Sequence of Estrogen receptor beta (Homo sapiens) (Q92731 whole entry, looked up): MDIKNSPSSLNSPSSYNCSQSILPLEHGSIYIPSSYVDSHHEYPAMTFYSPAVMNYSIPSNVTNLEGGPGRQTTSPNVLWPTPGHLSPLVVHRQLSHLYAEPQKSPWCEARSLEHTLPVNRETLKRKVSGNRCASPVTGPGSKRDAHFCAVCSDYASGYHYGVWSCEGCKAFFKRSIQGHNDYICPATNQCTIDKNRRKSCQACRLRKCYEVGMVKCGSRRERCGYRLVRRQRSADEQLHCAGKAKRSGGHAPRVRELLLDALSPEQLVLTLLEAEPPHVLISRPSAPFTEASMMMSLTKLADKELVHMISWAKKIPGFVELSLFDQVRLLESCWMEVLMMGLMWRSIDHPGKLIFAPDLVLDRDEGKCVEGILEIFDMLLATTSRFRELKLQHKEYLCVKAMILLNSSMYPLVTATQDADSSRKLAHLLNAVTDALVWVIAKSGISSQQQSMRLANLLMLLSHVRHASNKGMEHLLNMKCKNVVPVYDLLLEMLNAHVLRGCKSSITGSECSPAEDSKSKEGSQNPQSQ

NC1[C@H]2CN(c3nc4c(cc3F)c(=O)c(C(=O)O)cn4-c3ccc(F)cc3F)C[C@@H]12 (stereo not given in full)
inactive: Potency [1] | Potency [2] | Potency [3] | Potency [4] | Potency [5] | Potency [6] | outcome [7]

Cc1ccccc1N=C(N)Nc1ccccc1C
inactive: Potency [1] | Potency [2] | Potency [3] | Potency [5] | Potency [6] | outcome [7]

O=C1c2ccccc2C(=O)c2c(O)c(O)cc(O)c21
active: Potency [2] 30.6 µM
inactive: Potency [1] | Potency [3] | Potency [4] | Potency [5] | Potency [6] | outcome [7]

CCOC(=O)C1=C(C)NC(C)=C(C(=O)OC)C1c1cccc(Cl)c1Cl (stereo not given)
inactive: Potency [1] | Potency [8] | Potency [2] | Potency [5] | Potency [6] | outcome [7]

C=C(C)[C@@H]1CCC2=CCC[C@@H](C)[C@]2(C)C1
inactive: Potency [1] | Potency [3] | Potency [4] | Potency [5] | Potency [6] | outcome [7]

CCCCC(CC)COP(=O)(O)O (stereo not given)
inactive: Potency [1] | Potency [2] | Potency [5] | Potency [6] | outcome [7]

O=c1c(O)c(-c2ccc(O)cc2)oc2cc(O)cc(O)c12
inactive: Potency [1] | Potency [2] | Potency [5] | outcome [7]

CC(=O)[C@H]1[C@H](C#N)C[C@H]2[C@@H]3CC=C4C[C@@H](O)CC[C@]4(C)[C@H]3CC[C@@]21C
inactive: Potency [1] | Potency [8] | Potency [2] | Potency [6]
active: Potency [3] 29.5 µM

COC(=O)CS
inactive: Potency [1] | Potency [8] | Potency [5] | Potency [6] | outcome [7]

C[C@H]1C[C@H](O)c2ccsc2S1(=O)=O
inactive: Potency [9] | Potency [8] | Potency [10] | Potency [2] | Potency [3] | Potency [4] | Potency [5] | Potency [6] | outcome [7]

CN1CC(=O)N2[C@H](c3ccc4c(c3)OCO4)c3[nH]c4ccccc4c3C[C@@H]2C1=O
inactive: Potency [1] | Potency [2] | Potency [3] | Potency [5] | Potency [6] | outcome [7]

O=[N+]([O-])c1ccc(O/N=C/c2cc(Br)c(O)c(Br)c2)c([N+](=O)[O-])c1
inactive: Potency [1] | Potency [5] | outcome [7]
active: Potency [2] 48.3 µM

CCOC(=O)c1ccccc1C(=C1C=C(Br)C(=O)C(Br)=C1)c1cc(Br)c(O)c(Br)c1
active: Potency [3] 57.5 µM
inactive: Potency [1] | Potency [6] | outcome [7]

Cc1cc(=O)c2c(O)c3c(O)cc(=O)c4c3c3c(cc(O)c1c23)C(C)(C)C=4O
active: Potency [2] 1.46 µM
inactive: activity change [1] -5.72% [at 18.9 µM, active compounds read high] | activation [8] -11.3% [at 19 µM] | cAMP activity change [7] 14.8% [at 18.9 µM]

CC(=O)Nc1ccc(C)cc1C
inactive: Potency [1] | Potency [2] | Potency [5] | outcome [7]

Cc1cc(C)cc(N)c1
inactive: Potency [9] | Potency [8] | Potency [10] | Potency [2] | Potency [3] | Potency [4] | Potency [5] | Potency [6] | outcome [7]

Cc1cscn1
inactive: Potency [9] | Potency [8] | Potency [10] | Potency [2] | Potency [3] | Potency [4] | Potency [5] | Potency [6] | outcome [7]

O=C(CCc1ccc(O)cc1)c1c(O)cc(O)cc1O
inactive: Potency [1] | Potency [3] | Potency [4] | outcome [7]
active: Potency [8] 7.01 µM | Potency [6] 24.9 µM

CC(CN(C)C)C(C)(O)Cc1ccc(Cl)cc1 (stereo not given)
inactive: Potency [1] | Potency [2] | Potency [4] | Potency [6] | outcome [7]

CC(C)C(O)(c1ccc(OC(F)(F)F)cc1)c1cncnc1 (stereo not given)
inactive: Potency [1] | Potency [3] | Potency [5] | outcome [7]

CCCCCCNC(=O)n1cc(F)c(=O)[nH]c1=O
inactive: Potency [1] | Potency [10] | Potency [2] | Potency [5] | outcome [7]

COc1cc(C(=O)NC2CCN(C)CC2)ccc1Nc1ncc2c(n1)N(C1CCCC1)CC(F)(F)C(=O)N2C
inactive: Potency [1] | Potency [4] | Potency [6]
active: Potency [3] 22.3 µM | Potency [5] 15.8 µM

CCCCCCCCCCCCCCN(CCO)CCO
inactive: Potency [1]
active: Potency [2] 61.1 µM | Potency [3] 54.5 µM | Potency [5] 48.6 µM

CCCCC(CC)CN (stereo not given)
inactive: Potency [9] | Potency [8] | Potency [10] | Potency [2] | Potency [3] | Potency [4] | Potency [5] | Potency [6] | outcome [7]

C[C@@H]1CC(=O)NN=C1c1ccc(NN=C(C#N)C#N)cc1
inactive: Potency [1] | Potency [3] | Potency [4] | Potency [5] | Potency [6] | outcome [7]

O=C(/C=C/c1ccccc1)OCCc1ccccc1
inactive: Potency [9] | Potency [8] | Potency [10] | Potency [2] | Potency [3] | Potency [4] | Potency [5] | outcome [7]

CCOc1ccc(Cc2nccc3cc(OCC)c(OCC)cc23)cc1OCC
inactive: Potency [1] | Potency [8] | Potency [3] | Potency [4] | Potency [5] | Potency [6] | outcome [7]

O=C1NCCN1CCO
inactive: Potency [9] | Potency [8] | Potency [10] | Potency [2] | Potency [3] | Potency [5]

CS(=O)(=O)c1ccc(-c2cn3ccccc3n2)cc1
inactive: Potency [8] | Potency [2] | Potency [4] | Potency [5] | Potency [6] | outcome [7]

c1cc(N(CC2CO2)CC2CO2)ccc1Cc1ccc(N(CC2CO2)CC2CO2)cc1 (stereo not given)
inactive: Potency [3] | Potency [4] | Potency [5] | Potency [6] | outcome [7]
active: Potency [10] 27.3 µM

C[C@@]12CCC[C@H]1[C@@H]1CC[C@H]3C[C@@H](O)CC[C@]3(C)[C@H]1CC2
active: Potency [9] 23.7 µM
inactive: Potency [3] | Potency [5] | outcome [7]

CC(C)(C)CC(=O)OCC(=O)[C@@]1(O)CC[C@H]2[C@@H]3CCC4=CC(=O)C=C[C@]4(C)[C@H]3[C@@H](O)C[C@@]21C
inactive: Potency [8] | Potency [2] | Potency [6] | outcome [7]
active: Potency [9] 6.68 µM | Potency [10] 26.6 µM | Potency [3] 8.41 µM

CO[C@]1(NC(=O)CSC(F)F)C(=O)N2C(C(=O)O)=C(CSc3nnnn3CCO)CO[C@H]21
inactive: Potency [9] | Potency [8] | Potency [10] | Potency [2] | Potency [3] | Potency [5] | outcome [7]
